Experimental data: paper PMC8384837, “Expanding the binding specificity for RNA recognition by a PUF domain”

The sequences below were run against PUM1 PUF domain R1-VKR (Homo sapiens, UniProt Q14671 828-1176, S863V;R864K;Q867R) (assay: yeast three-hybrid, YBZ-1, SC-Leu-His + 0.5 mM 3-AT, 4 days). Settings: tags: N-Gal4 AD-HA kept; label: inside an RPR1-promoter hybrid RNA with tandem MS2 sites; ssRNA.
How it was run: (§1)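 The interaction score is the log change in variant frequency from input to selection. Scores were computed in log2 with a pseudocount of 1 for absent variants, using Illumina sequencing of PCR-amplified repeat regions. The input came from four days on SC-Leu and the selection from four days on SC-Leu-His + 0.5 mM 3-AT. The cells were strain YBZ-1 (LexA–MS2 coat fusion, HIS3 reporter) co-expressing Pumilio-1 PUF domain libraries and matching RNA elements from a centromeric plasmid.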
For “GGCUAGAACUAGUGGAUCCCCCGGCGCCCGGCGGCUCGAGCCCGGGUAAGUGUAAAUGGUCUGCAUGCCGCCGGGCGCCAUGCCUGCAGGUCGACUCUAGAAAACAUG”, the binding signal was 0.84 log2 enrichment (interaction score).
“GGCUAGAACUAGUGGAUCCCCCGGCGCCCGGCGGCUCGAGCCCGGGUAAGUGUAAAUUGUCUGCAUGCCGCCGGGCGCCAUGCCUGCAGGUCGACUCUAGAAAACAUG” was tested, and the binding signal was 1.61 log2 enrichment (interaction score).
For “GGCUAGAACUAGUGGAUCCCCCGGCGCCCGGCGGCUCGAGCCCGGGUAAGUGUAAAUCGUCUGCAUGCCGCCGGGCGCCAUGCCUGCAGGUCGACUCUAGAAAACAUG”, the binding signal was 3.48 log2 enrichment (interaction score).

Each sequence was assayed against PUM1 PUF domain R3-GWP (Homo sapiens, UniProt Q14671 828-1176, C935G;R936W;Q939P) in the same assay as above. Settings: tags: N-Gal4 AD-HA kept; label: inside an RPR1-promoter hybrid RNA with tandem MS2 sites; ssRNA.
How it was run: as §1
For “GGCUAGAACUAGUGGAUCCCCCGGCGCCCGGCGGCUCGAGCCCGGGUAAGUGUAAGUAGUCUGCAUGCCGCCGGGCGCCAUGCCUGCAGGUCGACUCUAGAAAACAUG”, the binding signal was 5.41 log2 enrichment (interaction score).
In the case of “GGCUAGAACUAGUGGAUCCCCCGGCGCCCGGCGGCUCGAGCCCGGGUAAGUGUAAUUAGUCUGCAUGCCGCCGGGCGCCAUGCCUGCAGGUCGACUCUAGAAAACAUG”, the binding signal is reported as 4.22 log2 enrichment (interaction score).
“GGCUAGAACUAGUGGAUCCCCCGGCGCCCGGCGGCUCGAGCCCGGGUAAGUGUAAAUAGUCUGCAUGCCGCCGGGCGCCAUGCCUGCAGGUCGACUCUAGAAAACAUG” was tested, and the binding signal was 6.69 log2 enrichment (interaction score).
